Data: PubChem BioAssay AID687001 (Broad Institute, 2013)
Potency and affinity values are given separately. Calls of active or inactive are those of the source.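 The calls were made as follows: active = signal-lowering compounds whose fitted half-maximal concentration is at or below twice the top tested dose in every run; inconclusive = runs disagree, flat 30 to 70% inhibition, or poor curve fit; inactive = the rest.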

Target: Protein S100-A4 (Homo sapiens) (UniProt P26447)
Test: human S100A4 peptide interaction inhibition curves – biochemical, fluorescence polarization, cherry-picked hits, dose response (AID 687001)
Conditions: FP, S100A4/TAMRA-myosin IIA peptide binding; series mostly up to 11 µM

Sequence of Protein S100-A4 (Homo sapiens) (P26447 whole entry, looked up): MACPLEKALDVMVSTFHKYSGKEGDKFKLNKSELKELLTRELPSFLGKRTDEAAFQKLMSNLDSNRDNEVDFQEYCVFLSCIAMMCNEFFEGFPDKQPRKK

outcome, inactive:
CN1CCN(C(=O)C[C@@H]2C=C[C@@H](NS(=O)(=O)c3cccc(F)c3)[C@@H](CO)O2)CC1
O=C(Cc1ccc(Br)cc1)N/N=C/c1cccnc1
CO[C@@H]1CN(C)C(=O)c2cc(NC(C)=O)ccc2OC[C@H](C)N(Cc2cncnc2)C[C@H]1C
Cc1ccnc(NC(=O)C(C)N2C(=O)c3ccccc3S2(=O)=O)c1 (stereo not drawn)
CCC(Sc1nc2ccncc2[nH]1)C(=O)Nc1ccc(C)c(Cl)c1 (stereo not drawn)
CC(C)Cc1cc(C(=O)NCCCN2CCOCC2)no1
CC(C)CC1C(=O)N(Cc2cn(CC3CCCCC3)nn2)CCS(=O)(=O)N1Cc1ccc(-c2ccc(Cl)cc2)cc1 (stereo not drawn)
CN1CCCCN2[C@@H](CO)[C@@H](c3ccc(C#CC4(O)CCCC4)cc3)[C@@H]2C1
Cc1cc(Cl)nc(-n2nc(C)cc2C)n1
O=C(CN1C(=O)/C(=C/c2ccccc2Cl)SC1=S)NC1C=CS(=O)(=O)C1 (stereo not drawn)
COc1cc(Cl)ccc1OCc1cc(C(=O)N2CCCCCCC2)no1
C[C@@H]1CN([C@@H](C)CO)C(=O)c2cccc(NC(=O)Nc3cccc4ccccc34)c2O[C@H]1CN(C)C(=O)Nc1ccccc1
CN(C)CC/C=C1/c2ccccc2COc2ccc(CC(=O)O)cc21
COc1ccc(NC(=O)Nc2cccc3c2O[C@H](CN(C)Cc2ccc4c(c2)OCO4)[C@@H](C)CN([C@@H](C)CO)C3=O)cc1
C[C@@H]1CN([C@H](C)CO)C(=O)c2cccc(NC(=O)CCCCCC(=O)Nc3ccccc3N)c2O[C@H]1CN(C)S(=O)(=O)c1cccs1
CCCCN(C(=O)c1c(-c2ccccc2)noc1C)c1c(N)n(CCC)c(=O)[nH]c1=O
C[C@@H]1CN([C@H](C)CO)S(=O)(=O)c2ccc(-c3cccnc3)cc2O[C@@H]1CN(C)C(=O)CC1CC1
O=C(NCCS(=O)(=O)NCCCc1ccccc1)c1ccccc1
CCCC(=O)Nc1ccc(C=C(C(C)=O)C(C)=O)cc1
O=C(C[C@@H]1C=C[C@@H](NS(=O)(=O)c2cccc(F)c2)[C@@H](CO)O1)NCc1ccc2c(c1)OCO2
Cc1ccccc1S(=O)(=O)N1C[C@H](O)COC[C@@H]2O[C@@H](CC(=O)NCc3ccccc3Cl)CC[C@H]21
COC(=O)c1sccc1NC(=O)Nc1ccc(C)c(C)c1
COc1cccc(CN2CC3(CN(C)C3)c3c([nH]c4cc(OC)ccc34)[C@@H]2CO)c1
CCN(CC)C(=O)Oc1ccc2c(c1)O/C(=C\c1ccco1)C2=O
O=C1NC(Cc2ccc(Cl)cc2)COCc2cnnn2CCC1c1ccccc1 (stereo not drawn)
CC(C)NC(=O)N(C)C[C@@H]1Oc2c(NC(=O)Nc3cccc4ccccc34)cccc2C(=O)N([C@H](C)CO)C[C@H]1C
C[C@@H]1CCCCO[C@H](CN(C)C(=O)NC2CCCCC2)[C@@H](C)CN([C@@H](C)CO)C(=O)c2cc(NC(=O)Nc3ccc(C(F)(F)F)cc3)ccc2O1
COc1ccc(NC(=O)CN(C)C(=O)c2ccc(N3CCCC3)c([N+](=O)[O-])c2)cc1
S=C(NCCCc1cnc[nH]1)NCCCN(Cc1ccc(Cl)cc1)c1ccc(Br)cn1
O=C(NCCc1ccco1)C(=O)NCC1OCCCN1S(=O)(=O)c1cc(F)ccc1F (stereo not drawn)
O=C(NCCN1CCOCC1)c1ccc(/C=C2\Sc3ccccc3N(Cc3ccccc3F)C2=O)cc1
COc1cc2c3nnc(-c4ccc(F)cc4)c-3cn(Cc3ccc(C)cc3)c2cc1OC
CC(C)[C@H](NC(=O)c1ccccc1F)C(=O)NCc1ccc(S(N)(=O)=O)cc1
O=C(/C=C(\Nc1ccc(Cl)c(C(F)(F)F)c1)c1ccccc1)c1ccccc1
CC(C)CC#Cc1ccc([C@H]2[C@H]3CN(C(=O)Cc4cccnc4)CC(=O)N3[C@H]2CO)cc1
ON(CCc1ccncc1)Cc1ccccc1
C[C@@H]1CN([C@H](C)CO)C(=O)c2cc(C#Cc3ccccc3)cnc2O[C@@H]1CN(C)C(=O)c1ccccc1F
O=C1CCCn2cc(nn2)COC[C@@H](Cc2ccccc2)N1
